Assay results reported in PubChem BioAssay (NCATS).
Results filed as inconclusive are left out. Unmarked numbers belong to inactive results. The call rests on the fitted dose curve; in most records, active means well fitted inhibition curve with a large enough effect; inconclusive means small, poorly fitted or top-dose-only effect; inactive means flat fitted curve, though single readings scatter.

Molecular target: Calcium and integrin-binding protein 1 (Homo sapiens) (UniProt Q99828)
Assay: Primary qHTS for Identification of Calcium Integrin Binding Protein 1 (CIB1) Competitor (AID 1508620);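 further: GST tagged CIB1 binding a fluorescein labelled alphaIIb integrin peptide tracer; top concentration of the series differs between compounds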
Details: CIB1-GST / FITC-alphaIIb peptide fluorescence polarization; series mostly up to 114 µM; activity change, negative = inhibition: at the top concentration
Outline: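 Fluorescence polarization competition: CIB1-GST (1 uM final) preincubated with compound 15 min at room temperature, then FITC-labeled alphaIIb peptide (100 nM final) added for another 15 min. Polarization read at Ex 480/Em 540.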
On the % scale 0 is the no-effect control and ±100 the full control effect.

Sequence of Calcium and integrin-binding protein 1 (Homo sapiens) (Q99828 whole entry, looked up): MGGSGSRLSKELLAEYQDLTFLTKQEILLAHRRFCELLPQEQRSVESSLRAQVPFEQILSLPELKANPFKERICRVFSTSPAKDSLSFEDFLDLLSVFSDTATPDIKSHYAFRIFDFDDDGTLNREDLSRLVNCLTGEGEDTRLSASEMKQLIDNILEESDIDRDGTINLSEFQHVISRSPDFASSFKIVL

| Compound | activity change, negative = inhibition [%] |
| --- | --- |
| Cc1ccc(-c2csc3ncnc(Sc4nnnn4C)c23)cc1 | 7.71 |
| COc1ccc(NC(=O)c2ccc(-c3nc4ccccc4[nH]3)cc2)cc1OC | 6.3 |
| Cc1cc2c(s1)c1cnn(Cc3cc(F)ccc3C)c(=O)c1n2C | -0.189 |
| CCOc1ccc(CCNC(=O)c2cc3sccc3n2C)cc1OCC | -3.39 |
| NC1CCN(c2nc(-c3ccc(Br)cc3)cs2)CC1 | -7.35 |
| CC1(C)CC(=O)C2=C(C1)NC(Nc1nc3ccccc3o1)=NC21CCCC1 | 4.95 |
| Cc1cc(C)nc(NC(=S)N2CCN(c3cc(Cl)cc(C(F)(F)F)c3)CC2)c1 | -12.4 |
| Cc1ccc(OCCn2c(CCNC(=O)c3ccc(Br)o3)nc3ccccc32)cc1 | -1.02 |
| C=CCNc1oc(-c2cccc(Cl)c2)nc1C#N | -19.5 |
| COc1ccc(C2Nc3ccccc3C(=O)N2Cc2ccncc2)cc1COc1c(C)cc(NC(C)=O)cc1C (stereo not drawn) | 2.95 |
| CC(=O)Nc1oc(-c2cccc3ccccc23)nc1C#N | -3.59 |
| O=C(Nc1cncc(O)c1)c1cccs1 | -0.677 |
| Cc1cnc(-c2ccccc2C(C)C)nc1N(C)Cc1ccc(-c2cccnc2)cc1 | -0.685 |
| COc1nccc(-c2nc(Nc3ccc(F)c(F)c3)c3ccccc3n2)c1OC | 3.27 |
| Cc1ccc(NS(=O)(=O)c2cc3c(cc2C)OCC(=O)N3)cc1C | 3.46 |
| CCOc1ccccc1-c1nnc2n1N=C(c1c(OC)cccc1OC)CS2 | 5.07 |
| O=C1CCCC2=C1C(c1[nH]ncc1Cl)NC(=NCc1cccnc1)N2 (stereo not drawn) | 1.94 |
| CCOC(=O)CCCC(=O)Nc1ncnc2c1C(c1ccccc1)c1c(ccc3ccccc13)O2 (stereo not drawn) | 7.37 |
